Among the test systems are NCI-H23 lung; NCI-H226 lung; NCI-H322M lung; HOP-62 NSCLC; NCI-H460 lung; HOP-92 NSCLC; NCI-H522 lung; A549/ATCC NSCLC; 786-0 renal; COLO 205 colon; DU-145 prostate; K-562 leukemia; MALME-3M melanoma; MDA-MB-231 breast; RXF 393 renal; SF-268 CNS; SF-295 CNS; SF-539 CNS; UACC-257 melanoma; M14 melanoma.
What all share (assay): NCI-60 one-dose screen, 48 h (100 = growth as untreated, 0 = no growth, -100 = all killed)
Details in all cases: 10 µM unless noted

This is part of a sample that, as a whole, favours compounds with a hit. Of some 83,000 tested, about 20% had one in any assay.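 Testing used 96-well plates and a 48-hour single-concentration exposure. Example: -40 means 40% of the starting cells died.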 Unmarked numbers belong to inactive results. Calls of active or inactive are those of the source. Rule for the calls: active = growth percent below 10; inactive = the rest.

On to `CN(C)c1ccc(-c2cc(-c3c[nH]c4ccccc34)nc(N)c2C#N)cc1`, for which the growth was 54.8% with NCI-H23 lung; 62.8% in the assay with NCI-H226 lung; 69.5% in the assay with NCI-H322M lung; 33.3% in the assay with HOP-62 NSCLC; 7.07% (active) in the assay with NCI-H460 lung; 27.5% in the assay on HOP-92 NSCLC. In addition, the growth in the assay with NCI-H522 lung was 2.93% (active); with A549/ATCC NSCLC it was 25.4%; in the assay on 786-0 renal, 17.5%; with COLO 205 colon, 22.1%; in the assay on DU-145 prostate, 49.2%; with K-562 leukemia it was 17.5%. Also, the growth with MALME-3M melanoma is 64.4%; in the assay on MDA-MB-231 breast, 36%; in the assay on RXF 393 renal, 2.37% (active); with SF-268 CNS, 52.3%; in the assay on SF-295 CNS, 26.8%; with SF-539 CNS, 37.5%. The growth in the assay with UACC-257 melanoma was 56.9%; in the assay on M14 melanoma, -27.1% (active).

`Cc1ccc2c(n1)C(=O)C(Cl)=C(Nc1cccc(C(=O)OC(C)(C)C)c1)C2=O`: the growth in the assay with NCI-H23 lung was 73.7%; in the assay on NCI-H226 lung it was 82.8%; in the assay with NCI-H322M lung, 112%; with HOP-62 NSCLC, 108%; in the assay on NCI-H460 lung it was 101%; in the assay with HOP-92 NSCLC, 88.8%. The growth with NCI-H522 lung was 60.6%; in the assay with A549/ATCC NSCLC, 106%; with 786-0 renal, 99.8%; in the assay on COLO 205 colon, 119%; in the assay on DU-145 prostate it was 94.8%; in the assay with K-562 leukemia it was -18.1% (active). The growth was 127% with MALME-3M melanoma; 74.4% with MDA-MB-231 breast; 84.3% with RXF 393 renal; 93.4% in the assay on SF-268 CNS; 104% with SF-295 CNS; 105% with SF-539 CNS. In addition, the figures for the growth with UACC-257 melanoma and in the assay with M14 melanoma were 72.3% and 96.5%, respectively.

Take `Cn1cc(-c2cc3ncnc(Nc4ccc(NC(=O)Nc5cc(C(C)(C)C)on5)cc4)c3s2)cn1`: the growth was 29.4% with NCI-H23 lung; 30.7% in the assay on NCI-H226 lung; 57.4% in the assay on NCI-H322M lung; 62.7% in the assay on HOP-62 NSCLC; 42.6% with NCI-H460 lung; 22.5% with HOP-92 NSCLC. For the same compound, the growth in the assay on NCI-H522 lung is 32.5%; in the assay on A549/ATCC NSCLC, 31.6%; in the assay with 786-0 renal it was 3.44% (active); with COLO 205 colon, 12.9%; in the assay on DU-145 prostate, 47.8%; with K-562 leukemia, 8.65% (active). Also, the growth in the assay with MALME-3M melanoma is 17.3%; in the assay with MDA-MB-231 breast it was 28%; in the assay with RXF 393 renal, -5.22% (active); with SF-268 CNS it was 45.5%; in the assay with SF-295 CNS, -37.8% (active); in the assay on SF-539 CNS it was -47.8% (active). The values for the growth in the assay with UACC-257 melanoma and with M14 melanoma were 25.3% and 11.6%, respectively.

On to `O=C(CSc1nnc(-c2ccc(Cl)cc2)n1-c1ccccc1)Nc1ccc(Cl)cc1`, for which the growth is 29.1% in the assay on NCI-H23 lung; 16% in the assay on NCI-H226 lung; 41.2% in the assay on NCI-H322M lung; 82.8% in the assay with HOP-62 NSCLC; 19.4% with NCI-H460 lung; -5.1% (active) in the assay on HOP-92 NSCLC. Besides, the growth in the assay with NCI-H522 lung is 39.5%; in the assay with A549/ATCC NSCLC it was 21.5%; with 786-0 renal, -50.2% (active); with COLO 205 colon it was 90.2%; in the assay with DU-145 prostate, 62.1%; in the assay with K-562 leukemia, 59.1%. Besides, the growth in the assay on MALME-3M melanoma was 51%; with MDA-MB-231 breast it was 12.9%; in the assay on RXF 393 renal it was 22.9%; in the assay with SF-268 CNS it was 41.4%; in the assay with SF-295 CNS, 17.2%; in the assay with SF-539 CNS, -15% (active). Also, the growth in the assay with UACC-257 melanoma is 88.2%; in the assay with M14 melanoma, 62.7%.

Regarding `CC1=C(C)C(=O)C(Nc2ccc(C)cc2)=C(Br)C1=O`, the growth was 87.7% with NCI-H23 lung; 86.5% in the assay on NCI-H226 lung; 104% in the assay with NCI-H322M lung; 83.2% in the assay on HOP-62 NSCLC; 102% in the assay on NCI-H460 lung; -35.8% (active) with HOP-92 NSCLC. The growth was 96.1% in the assay with NCI-H522 lung; 100% with A549/ATCC NSCLC; 106% with 786-0 renal; 124% with COLO 205 colon; 106% in the assay with DU-145 prostate; -21.3% (active) with K-562 leukemia. For the same compound, the growth was 112% in the assay with MALME-3M melanoma; 70.1% with MDA-MB-231 breast; 97.7% with RXF 393 renal; 97.3% in the assay on SF-268 CNS; 98.1% in the assay on SF-295 CNS; 100% with SF-539 CNS. Moreover, the growth in the assay with UACC-257 melanoma was 93.8%; in the assay with M14 melanoma, 106%.

`CC(=O)/C(N=Nc1ccc2oc(=O)ccc2c1)=C(\C)O`: the growth is 27.5% with NCI-H23 lung; 42.6% with NCI-H226 lung; 55.1% in the assay with NCI-H322M lung; 26.2% with HOP-62 NSCLC; 14.6% in the assay with NCI-H460 lung; 2.61% (active) in the assay on HOP-92 NSCLC. Further, the growth is 31% in the assay with NCI-H522 lung; 23.6% in the assay with A549/ATCC NSCLC; 37.5% in the assay on 786-0 renal; 15.2% with COLO 205 colon; 48.5% in the assay with DU-145 prostate; 9.96% (active) in the assay on K-562 leukemia. Besides, the growth was 58.3% in the assay with MALME-3M melanoma; 61.2% in the assay with MDA-MB-231 breast; 51.6% in the assay with RXF 393 renal; 45.7% in the assay with SF-268 CNS; 22.5% in the assay with SF-295 CNS; 51.5% in the assay on SF-539 CNS. The values for the growth in the assay on UACC-257 melanoma and in the assay with M14 melanoma were 37.5% and 35.7%, respectively.

`CCc1cc(OC(=O)N2CCN(CCC(C)(COC(C)(C)C)COC(C)(C)C)CC2)ccc1Nc1cc(-c2ccc(-n3cccn3)cc2)[nH]n1`: the growth with NCI-H23 lung is 83.9%; in the assay with NCI-H226 lung, 67.1%; with NCI-H322M lung, 101%; in the assay with HOP-62 NSCLC it was 91.7%; in the assay with NCI-H460 lung it was 74.4%; in the assay on HOP-92 NSCLC, 73.1%. For the same compound, the growth is 80.7% in the assay with NCI-H522 lung; 81.1% with A549/ATCC NSCLC; 85.8% in the assay with 786-0 renal; 80.8% with COLO 205 colon; 84% in the assay on DU-145 prostate; 52.1% in the assay on K-562 leukemia. Further, the growth is 89.7% in the assay with MALME-3M melanoma; 83.5% in the assay with MDA-MB-231 breast; 41% with RXF 393 renal; 73.8% in the assay with SF-268 CNS; 85.1% in the assay on SF-295 CNS; 88.8% in the assay on SF-539 CNS. The growth in the assay with UACC-257 melanoma was 92.9%; with M14 melanoma, 97.6%.

The values above are taken from PubChem BioAssay (NCI).
